Reference: PubChem BioAssay (EPA / NIEHS)
Inconclusive results are not listed. Activity calls are given as the source filed them. The calls were made as follows: active = hit-call score of the fitted dose curve at least 0.9, where 1 is the maximum; inconclusive = response in the unintended direction; inactive = score below 0.9.

molecular target: AR (gene 367) (UniProt P10275); assay: ACEA_AR_antagonist_80hr: ACEA Biosciences xCELLigence Real-Time Cell Analysis on Androgen Receptor Antagonism for Proliferation (AID 2283787)
Procedure: ACEA_AR_antagonist is a cell-based, single-readout assay that uses 22Rv1, a human prostate cancer cell line, with measurements taken at 80 hours after chemical dosing in a 384-well plate, although TO5 and TO6 (mc0.srcf) used a 96-well plate. Differences in plate size can be ignored given data normalization.ACEA_AR_antagonist_80hr is one of two assay component(s) measured or calculated from the ACEA_AR assay. It is designed to make measurements of real-time cell-growth kinetics, a form of growth reporter, as detected with electrical impedance signals by Real-Time Cell Electrode Sensor (RT-CES) technology.Data from the assay component ACEA_AR_antagonist_80hr was analyzed in the positive analysis fitting direction relative to DMSO as the negative control and baseline of activity. Using a type of growth reporter, measures of the cells for loss-of-signal activity can be used to understand the signaling at the pathway-level as they relate to the gene AR. Furthermore, this assay endpoint can be referred to as a primary readout, because this assay has produced multiple assay endpoints where this one serves a signaling function. To generalize the intended target to other relatable targets, this assay endpoint is annotated to the nuclear receptor intended target family, where the subfamily is steroidal.
The xCELLigence system Multi-E-Plate stations were used to measure the time-dependent response to chemicals. Each compound was tested in an eight-point, 1:4 serial dilution series starting at a maximum final concentration of 100 uM. A maximum starting concentration of 0.5% DMSO was present in the 100 uM chemical samples and was diluted along with the test article dilution series. The screen was performed in biological duplicate using two separate, 96-well, E-Plates 96 for each dilution series (n = 2). Positive controls (MG132 and testosterone) and a negative control (assay media) were tested in quadruplicate on each testing plate. […] Reference compounds were tested with 8 concentrations with 1:5 serial dilutions. All screening was carried out by ACEA Biosciences, Inc. (San Diego, CA). 22Rv1 cells purchased from ATCC were maintained in media supplemented with 10% fetal bovine serum (FBS). Before screening, 22Rv1 cells were preconditioned in assay medium. Cells were then detached and seeded in E-Plates 96 in assay medium. After overnight monitoring of growth once every hour, compounds were added to […] cells and remained in the medium until the end of the experiment. Cellular responses were then recorded once every 5 min for the first 5 h, and once every hour for an additional 100 h.

AR (gene 367), sequence (P10275 whole entry, looked up): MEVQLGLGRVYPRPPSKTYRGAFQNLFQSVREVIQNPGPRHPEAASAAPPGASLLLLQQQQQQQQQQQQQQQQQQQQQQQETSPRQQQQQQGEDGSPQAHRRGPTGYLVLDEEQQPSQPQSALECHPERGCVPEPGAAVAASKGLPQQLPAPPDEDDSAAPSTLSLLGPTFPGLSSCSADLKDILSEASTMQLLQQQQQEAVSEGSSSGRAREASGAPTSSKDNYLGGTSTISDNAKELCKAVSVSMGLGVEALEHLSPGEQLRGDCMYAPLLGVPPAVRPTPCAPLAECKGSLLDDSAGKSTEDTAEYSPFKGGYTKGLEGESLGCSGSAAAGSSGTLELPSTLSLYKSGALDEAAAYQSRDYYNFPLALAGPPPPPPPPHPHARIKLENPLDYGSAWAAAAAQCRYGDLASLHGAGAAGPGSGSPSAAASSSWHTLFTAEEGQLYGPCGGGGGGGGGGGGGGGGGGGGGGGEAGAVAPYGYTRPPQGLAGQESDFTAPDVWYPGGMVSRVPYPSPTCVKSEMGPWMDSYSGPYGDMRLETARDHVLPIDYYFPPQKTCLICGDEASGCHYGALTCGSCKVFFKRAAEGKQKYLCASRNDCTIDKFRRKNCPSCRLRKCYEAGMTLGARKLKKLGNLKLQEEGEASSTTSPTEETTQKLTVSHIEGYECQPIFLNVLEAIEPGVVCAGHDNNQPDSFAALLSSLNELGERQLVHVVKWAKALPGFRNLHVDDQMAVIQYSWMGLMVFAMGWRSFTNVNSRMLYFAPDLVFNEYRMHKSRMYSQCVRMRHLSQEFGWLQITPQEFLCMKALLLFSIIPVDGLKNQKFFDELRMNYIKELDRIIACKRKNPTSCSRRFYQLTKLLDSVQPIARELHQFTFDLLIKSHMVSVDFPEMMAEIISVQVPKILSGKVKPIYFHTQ

Compound | AC50 | outcome
COC(=O)Nc1nc2ccccc2[nH]1 | 19.6 µM (active) | 
CC(C)(O)c1cnn2c(-c3ccc(F)c(-c4c(F)cccc4C#N)c3)cnc2n1 | 57.9 µM (active) | 
O=[N+]([O-])C(Br)(CO)CO | 30.6 µM (active) | 
CC(C)N(Cc1ccccc1)C(=O)C(C)(C)C |  | inactive
CNC(=O)Oc1cccc2c1OC(C)(C)C2 |  | inactive
C[N+](C)(C)CC1CO1 (stereo not given) |  | inactive
Cc1cc(N=Nc2ccccc2C)ccc1N | 52.6 µM (active) | 
C[C@]12C=CC3=C4CCC(=O)C=C4CC[C@H]3[C@@H]1CC[C@@H]2O |  | inactive
Nc1ccc(Cl)cc1N | 50 µM (active) | 
CCNS(=O)(=O)C(F)(F)C(F)(F)C(F)(F)C(F)(F)C(F)(F)C(F)(F)C(F)(F)C(F)(F)F |  | inactive
CC(C)(OOC(C)(C)c1ccccc1)c1ccccc1 | 26.6 µM (active) | 
O=C1CCCO1 |  | inactive
Nc1ccc([N+](=O)[O-])cc1 | 22 µM (active) | 
O=C(Nc1ccccc1)c1ccccc1I |  | inactive
CO[C@@H]1[C@H](OC(=O)NC(=O)CCl)CC[C@]2(CO2)[C@H]1[C@@]1(C)O[C@@H]1CC=C(C)C | 12.6 µM (active) | 
